Source: PubChem (several laboratories)
Rows were chosen to be rich in hits. Some 2.7% of all compounds tested hit in one or more screens of this group.
ANO1 block – inhibitors of mouse TMEM16A calcium-activated chloride channel. Q8BHY3. HEK293 TMEM16A/YFP iodide influx fluorescence, ionomycin. normalized B-score (activity score, 25-100; higher = stronger inhibition) at 10 µM. 310,000 tested, 1.2% active. AID 588511;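 active = ratio plate-corrected score three or more library SD toward inhibition, starting fluorescence score within five deviations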;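 also: score derived from kinetic fluorescence span divided by baseline fluorescence per well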
FID counter – displaces DNA intercalator in HCV helicase counter-screen; DNA fluorescent intercalator displacement, fluorescence; inhibition, % at 7.9 µM; 290,000 tested, 0.17% active; AID 1845; in the data active = inhibition above about 37%;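 also: higher means more ethidium bromide displaced from hairpin DNA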
PP5 inh – inhibitors of human protein phosphatase 5 (PP5). P53041. purified PP5c, OMFP substrate fluorescence. inhibition, % at 6.7 µM. 320,000 tested, 0.18% active. AID 1987;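 active = inhibition above the campaign's mean inhibition across all tested compounds plus 3 SD, cut at about 9.5% in these data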
PP1 counter – counter-screen for PP5 inhibitors: inhibitors of human PP1-alpha; purified PP1alpha, OMFP fluorescence; inhibition, % at 6.7 µM; 320,000 tested, 0.9% active;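 active = inhibition above the mean inhibition of all tested compounds plus 3 SD, computed separately for each screening campaign, cut at about 15% in these data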
TMEM16A act – activates or potentiates the mouse TMEM16A chloride channel | HEK293 TMEM16A/YFP-H148Q/I152L, iodide quench fluorescence; active compounds read low | 340,000 tested, 0.3% active | B-score at 10 µM | AID 623877 | Q8BHY3;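 active = fluorescence-ratio B-score plate-corrected deviation score at least 3 library SD below zero, with starting fluorescence score within 5 deviations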;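 also: channel opened by trigger with iodide after compound preincubation; score built on the fluorescence ratio of max minus min over baseline; more negative score means more quench and so TMEM16A activation or potentiation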
PREPL inh – inhibitors of human prolyl oligopeptidase-like enzyme PREPL; Q4J6C6; inhibition, % at 5.96 µM; recombinant PREPL, fluorescence polarization activity-based probe; 320,000 tested, 0.68% active; in the data active = inhibition above about 43%
TMEM16A reconf – TMEM16A (mouse) chloride channel inhibition, re-confirmation | shares compounds with ANO1 block | HEK293 TMEM16A/YFP-H148Q, iodide quench fluorescence; ionomycin added to raise cell calcium | inhibition, % at 10 µM | 2,300 tested, 39% active;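 active = mean duplicate percent inhibition, scaled so buffer wells are 0 and the reference blocker 100, over three buffer SD above buffer mean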
HEK293 Ca mobil – counter-screen for TMEM16A inhibitors: effect on calcium mobilization | AID 652231 | TMEM16A/YFP HEK293, Fluo4 calcium mobilization | shares compounds with ANO1 block | calcium response (% of ionomycin), % at 10 µM | 2,300 tested, 2% active;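 active = duplicate-averaged calcium signal over 20% of the ionomycin maximum, relative to buffer baseline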;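 also: each well's signal is peak minus trough fluorescence divided by its pre-addition baseline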
Parental YFP cnt – acts in parental YFP-HEK293 cells lacking TMEM16A, counter-screen; shares compounds with ANO1 block; AID 652233; 2,300 tested, under 10 active; iodide YFP quench, ionomycin; YFP ratio F(max-min)/F0 at 10 µM;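 active = yellow fluorescent protein signal ratio exceeding the buffer control mean by over 5 SD of those controls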;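 also: ratio is mean of duplicate wells from kinetic YFP trace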
ClC-1 inh – selectivity of TMEM16A inhibitors: inhibition of rat ClC-1 chloride channel; ratio percent, % at 10 µM; shares compounds with ANO1 block; CHO ClC-1-YFP, iodide influx fluorescence quench; iodide control reads 0, buffer control 100; AID 652236; 2,300 tested, under 10 active;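 active = duplicate-mean ratio percent above the mean of iodide-only control wells, which defines zero, plus 5 of their SD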;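 also: higher percent means stronger block of ClC-1 iodide influx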
Target sequence (P35524 whole entry, looked up): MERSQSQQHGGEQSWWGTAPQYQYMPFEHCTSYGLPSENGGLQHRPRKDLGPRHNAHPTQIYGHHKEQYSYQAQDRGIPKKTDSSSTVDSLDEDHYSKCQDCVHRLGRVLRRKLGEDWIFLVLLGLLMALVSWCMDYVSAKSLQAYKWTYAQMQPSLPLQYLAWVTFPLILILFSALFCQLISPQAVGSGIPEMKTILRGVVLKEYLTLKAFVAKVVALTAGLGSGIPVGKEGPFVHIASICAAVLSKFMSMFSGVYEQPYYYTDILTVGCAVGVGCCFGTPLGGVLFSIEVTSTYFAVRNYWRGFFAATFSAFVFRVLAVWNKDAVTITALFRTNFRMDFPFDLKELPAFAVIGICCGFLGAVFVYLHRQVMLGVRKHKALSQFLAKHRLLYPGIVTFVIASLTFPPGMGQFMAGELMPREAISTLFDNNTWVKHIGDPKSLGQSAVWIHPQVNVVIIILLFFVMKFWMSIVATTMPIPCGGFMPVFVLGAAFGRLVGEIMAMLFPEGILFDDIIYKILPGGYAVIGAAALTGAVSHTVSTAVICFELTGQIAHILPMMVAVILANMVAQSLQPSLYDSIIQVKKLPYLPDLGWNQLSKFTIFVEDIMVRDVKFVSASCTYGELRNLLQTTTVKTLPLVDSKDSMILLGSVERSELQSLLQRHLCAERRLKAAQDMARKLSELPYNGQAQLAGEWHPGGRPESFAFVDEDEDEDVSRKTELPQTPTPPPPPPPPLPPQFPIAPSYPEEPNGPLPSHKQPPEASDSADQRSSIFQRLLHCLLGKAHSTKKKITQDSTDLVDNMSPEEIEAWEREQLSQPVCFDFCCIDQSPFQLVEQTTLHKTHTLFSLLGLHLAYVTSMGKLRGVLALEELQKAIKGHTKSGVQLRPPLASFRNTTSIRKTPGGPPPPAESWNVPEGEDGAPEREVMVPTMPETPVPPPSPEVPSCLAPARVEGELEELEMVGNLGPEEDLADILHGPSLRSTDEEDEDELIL
Numbers stand for hits; i = inactive; nt = no result shown.

SMILES	ANO1 block	FID counter	PP5 inh	PP1 counter	TMEM16A act	PREPL inh	TMEM16A reconf	HEK293 Ca mobil	Parental YFP cnt	ClC-1 inh
C=CCN(CC=C)C(=O)Nc1cc(Cl)ccc1OC	25	i	i	i	i	i	i	i	i	i
O=C(O)c1ccc2nc(-c3ccco3)c(-c3ccco3)nc2c1	nt	i	nt	nt	i	nt	nt	nt	nt	nt
c1ccc2c(c1)nc(N1CCOCC1)c1nnnn12	i	i	i	i	i	i	nt	nt	nt	nt
O=C(N/N=C/c1cn(-c2ccccc2)nc1-c1ccc2c(c1)OCCO2)c1ccncc1	i	i	i	i	i	i	nt	nt	nt	nt
COc1cccc(NC(=O)c2ccccc2F)c1	i	nt	i	i	i	i	nt	nt	nt	nt
COc1ccc(Cn2c(=S)[nH]c3cc(C(=O)N4CCN(c5ccccc5)CC4)ccc3c2=O)cc1	i	i	i	i	i	i	nt	nt	nt	nt
Cc1cc(NC(=O)c2cc(-c3cccc(Cl)c3)on2)no1	i	i	i	i	i	i	nt	nt	nt	nt
O=C(O)C1=NN(c2ccccc2)C(=O)CC1	i	i	i	i	i	i	nt	nt	nt	nt
O=C1C2C(C(=O)N1/N=C/c1ccc(N3CCCCC3)o1)C1C=CC2C12CC2 (stereo not drawn)	i	i	i	i	i	i	nt	nt	nt	nt
CN(C)Cc1cc(C(C)(C)C)cc(C(C)(C)C)c1O	i	i	i	i	i	i	nt	nt	nt	nt
CC1CCCC(NC(=O)CSc2nnc(-c3cccnc3)n2N)C1C (stereo not drawn)	nt	nt	nt	nt	i	i	nt	nt	nt	nt
COc1cc(CNc2ccc(CNc3ncn[nH]3)cc2)ccc1OCc1ccccc1	i	i	i	i	i	i	nt	nt	nt	nt
CCOC(=O)c1ccccc1NC(=O)c1nc2nccc(C)n2n1	25	i	i	i	i	i	i	i	i	i
Cc1cc(-c2ccccc2)cc(=O)[nH]1	nt	nt	nt	nt	i	nt	nt	nt	nt	nt
COc1cc(NS(=O)(=O)c2ccc(N/C=C(\C#N)c3nc4cc(Cl)ccc4o3)cc2)nc(OC)n1	100	i	i	i	i	i	i	i	i	i
O=S(=O)(NCCNc1ncc(C(F)(F)F)cc1Cl)C(F)(F)F	100	i	i	i	i	i	35.0%	i	i	i
O=C(COC(=O)Cc1c(Cl)cccc1Cl)Nc1ccccc1-c1ccccc1	25	i	i	i	i	i	i	i	i	i
CN1/C(=C\C(=O)Nc2ccc(Cl)cc2)C(C)(C)c2ccccc21	25	i	i	i	i	i	i	i	i	i
CCN(CC)c1ccc(/C=C2\SC(N)=NC2=O)cc1	i	i	nt	nt	i	nt	nt	nt	nt	nt
O=c1cc(O)c2ccccc2n1Cc1ccccc1	i	i	i	i	i	i	nt	nt	nt	nt
N#CCSc1nnc(COc2cccc3ccccc23)n1-c1ccccc1	25	i	i	i	i	i	i	i	i	i
CCOC(=O)C1(Cc2ccccc2Cl)CCN(Cc2csc(C(C)=O)c2)CC1	25	i	i	i	i	i	i	i	i	i
O=C(Nc1cc(-c2ccccc2)[nH]n1)c1ccccc1F	i	i	i	i	i	i	nt	nt	nt	nt
COc1ccc(Cl)cc1C(=O)CSc1nnnn1C1CCCCC1	100	i	i	i	i	i	i	i	i	i
COc1cc(/C=C/C(C)=NNc2ccccc2)ccc1O	nt	nt	nt	nt	i	nt	nt	nt	nt	nt
SMILES	ANO1 block	FID counter	PP5 inh	PP1 counter	TMEM16A act	PREPL inh	TMEM16A reconf	HEK293 Ca mobil	Parental YFP cnt	ClC-1 inh
CC1=C(C(=O)OCC(Br)(Br)Br)C(c2cccc([N+](=O)[O-])c2)NC(=O)N1CCCC(=O)O (stereo not drawn)	25	nt	i	i	i	i	i	i	i	i
COc1ccc2[nH]c(=O)c(CN(Cc3ccco3)C(c3nnnn3Cc3ccccc3)C(C)C)cc2c1 (stereo not drawn)	i	i	i	i	i	i	nt	nt	nt	nt
CCCC(=O)Nc1cc(C(=O)O)ccc1Sc1ccccc1	i	i	i	i	i	i	nt	nt	nt	nt
O=c1[nH]c(=O)n(-c2ccccc2)c2c1C(C(F)(F)F)(C(F)(F)F)N=C(CCC1CCCCC1)N2	i	i	i	i	i	i	nt	nt	nt	nt
CCN(c1ccccc1)S(=O)(=O)c1ccc(Cl)c(NC(=O)CN(C)Cc2cccc(F)c2)c1	nt	nt	nt	nt	i	nt	nt	nt	nt	nt
COc1ccc(Cl)cc1NS(=O)(=O)c1cccc(C(=O)NC2CCN(Cc3ccccc3)CC2)c1	nt	nt	nt	nt	i	nt	nt	nt	nt	nt
COc1ccc(S(=O)(=O)N2CCCC2CNC(=O)C(=O)NCc2ccco2)cc1 (stereo not drawn)	i	nt	i	i	i	i	nt	nt	nt	nt
Cc1cccc(S(=O)(=O)Nc2nc3ccccc3nc2Nc2ccc3c(c2)OCO3)c1	25	i	i	i	i	i	20.0%	i	i	i
CC(c1ccco1)N(C(=O)c1ccccc1NS(=O)(=O)c1ccc(Cl)c([N+](=O)[O-])c1)c1ccccn1 (stereo not drawn)	100	i	i	i	i	i	26%	i	i	i
CN1CC=C2C(C#N)=C(N)C(C#N)(C#N)[C@H](c3ccoc3)[C@H]2C1	i	i	i	i	i	i	nt	nt	nt	nt
O=C(NCC1CCCO1)c1ccccc1NS(=O)(=O)c1ccc(Br)s1 (stereo not drawn)	nt	nt	nt	nt	i	nt	nt	nt	nt	nt
CC(C(=O)NC1CCCCC1)N(Cc1ccccc1)C(=O)c1snc(C(N)=O)c1N (stereo not drawn)	i	i	i	i	i	i	nt	nt	nt	nt
CCOc1ccc(Nc2nc(NCCN3CCOCC3)nc(OC)n2)cc1	100	i	i	i	i	i	i	i	i	i
Cc1n[nH]c(C)c1CCOc1ccc(C(C)C)cc1	25	i	i	i	i	i	i	i	i	i
O=C(Nc1ccc2c(c1)C(=O)N(CC1CCCO1)C2=O)c1cccc(Br)c1 (stereo not drawn)	100	i	i	i	i	i	24%	i	i	i
OCCNc1c2ccccc2nc2c(F)c(F)c(F)c(F)c12	i	i	i	i	i	i	i	i	i	i
Cc1cc(Cl)ccc1OCCCC(=O)Nc1cccnc1	25	i	i	i	i	i	22.0%	i	i	i
CCCCSc1nc(C)cc(C)c1S(=O)(=O)c1ccccc1C	100	i	i	i	i	i	22%	i	i	i
COC(=O)c1ccc(CSc2nnnn2-c2ccccc2)o1	100	i	i	i	i	i	i	i	i	i
COc1cccc(NC(=O)c2ccc(S(=O)(=O)NCc3cccnc3)cc2)c1	100	i	i	i	i	i	i	i	i	i
COc1cccc(OC)c1-c1nn2c(-c3ccccc3Cl)nnc2s1	i	i	i	i	i	i	i	i	i	i
